Test results published in PubChem BioAssay (NCATS).
Activity calls are given as the source filed them. Calls come from the whole dose curve; as a rule, active = well fitted curve in the direction sought with a large enough effect; inconclusive = small, poorly fitted or top-dose-only effect, or effect the other way, or another doubt; inactive = no such curve, though single readings can be large or run the other way.

experiment: Inducers of the Endoplasmic Reticulum Stress Response (ERSR) in human glioma: Validation (AID 504836); conditions: human glioma cells, ER stress response reporter; series mostly up to 38.3 µM
Procedure, shortened: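 Stably transfected U87-MG glioma cells carrying a GRP78-based luciferase sensor; 16 h compound incubation. Luminescence end-point read 10 min after Bright-Glo addition at room temperature.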

SMILES	outcome
CCCCOC(=O)NS(=O)(=O)c1sc(CC(C)C)cc1-c1ccc(Cn2c(CC)nc3c(C)cc(C)nc32)cc1	inactive
C1CCC(N=C(NC23CC4CC(CC(C4)C2)C3)N2CCOCC2)CC1	inactive
[N-]=[N+]=Nc1ccc(C(=O)CSC[C@H](NC(=O)CC[C@H](N)C(=O)O)C(=O)NCC(=O)O)cc1	inactive
Nc1ncnc2c1c(-c1ccc(Oc3ccccc3)cc1)cn2C1CCCC1	inactive
